Only some compounds are listed: those with a hit (about 22% of all), similar ones and a draw of the others.
LmPK inh – qHTS Assay for Inhibitors of Leishmania Mexicana Pyruvate Kinase (LmPK). 290,000 tested, 0.37% active. purified LmPK, Kinase-Glo ATP luminescence, 1 h. AID 1721, 2009. Potency, µM (highest dose often 57.5 µM), inactives show at the top dose activity change, negative = inhibition, usual class: inhibitors; further: potency means the concentration at half of the fitted maximal effect; on the % scale 0 is the no-effect control and ±100 the full control effect
Target sequence (Q27686 whole entry, looked up): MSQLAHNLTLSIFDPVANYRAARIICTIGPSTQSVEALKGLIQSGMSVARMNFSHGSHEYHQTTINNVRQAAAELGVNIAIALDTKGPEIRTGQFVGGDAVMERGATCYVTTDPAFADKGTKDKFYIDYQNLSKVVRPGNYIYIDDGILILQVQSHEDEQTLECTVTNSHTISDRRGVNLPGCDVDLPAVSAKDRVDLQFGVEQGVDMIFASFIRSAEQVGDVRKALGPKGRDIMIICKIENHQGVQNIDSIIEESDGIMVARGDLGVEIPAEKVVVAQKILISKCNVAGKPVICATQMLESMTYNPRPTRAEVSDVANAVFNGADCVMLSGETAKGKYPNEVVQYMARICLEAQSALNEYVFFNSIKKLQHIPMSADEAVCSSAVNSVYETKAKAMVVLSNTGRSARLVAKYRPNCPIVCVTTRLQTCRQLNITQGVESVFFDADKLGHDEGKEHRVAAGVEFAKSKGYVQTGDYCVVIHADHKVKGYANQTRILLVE
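Kinase-Glo luminescence read after 1 h RT reaction of 0.1 nM LmPK with 0.5 mM PEP and 0.1 mM ADP. Activity scaled between uninhibited and enzyme-free controls.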
Pf growth 48h – Primary qHTS for delayed death inhibitors of the malarial parasite plastid, 48 hour incubation; P. falciparum luciferase growth in erythrocytes, 48 h; AID 504832, 2011; 310,000 tested, 5.9% active; Potency, µM (series often up to 28.7 µM), for the others: at the highest dose activity change, negative = inhibition, most hits filed as inhibitors; further: potency means the concentration at half of the fitted maximal effect; on the % scale 0 is the no-effect control and ±100 the full control effect
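Here the parasites carry a stable luciferase gene and grow inside erythrocytes in Albumax-based RPMI medium with compound for one erythrocytic cycle. Activity is scored as loss of luminescent signal.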
Pf growth 96h – Primary qHTS for delayed death inhibitors of the malarial parasite plastid, 96 hour incubation | Potency, µM (doses to about 28.7 µM), for the others: at the top dose activity change, negative = inhibition, hits mostly inhibitors | 320,000 tested, 6.9% active | P. falciparum luciferase reporter growth, 96 h; further: potency means the concentration at half of the fitted maximal effect; on the % scale 0 is the no-effect control and ±100 the full control effect
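P. falciparum expressing integrated firefly luciferase, in erythrocytes at 2% hematocrit, 0.05% parasitemia, incubated with compounds 96 h at 37 C, 5% CO2. Growth inhibition read as loss of luminescence; two-generation exposure targets delayed-death apicoplast inhibitors.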
Cycloheximide cs – Cycloheximide Counterscreen for Small Molecule Inhibitors of Shiga Toxin. AID 2314, 2010. max response, %. 300,000 tested, 12% active. cell reporter, cycloheximide protein synthesis inhibition counterscreen; in the data active means max response mostly above about 13%, no sharp cut-off; inactive means mostly below about 14%; further: read at 38.3 µM for the half of the compounds with a filed dose; 0% is about no effect
Shiga inhibitor – A qHTS for Small Molecule Inhibitors of Shiga Toxin; inhibition, % at 38.7 µM; Vero cells, Shiga toxin protein synthesis inhibition reporter; 290,000 tested, 9.2% active; AID 2315, 2010; in the data active means inhibition mostly above about 28%, no sharp cut-off; inactive means mostly below about 43%; further: 0% is about no effect
An asterisk follows results filed as active; ? = inconclusive; · = no result shown; ! = a repeat was not active; [ ] = dose if it differs, or a comment. Unless noted, the call rests on the fitted dose curve; in most records, active means well fitted inhibition curve with a large enough effect; inconclusive means small, poorly fitted or top-dose-only effect, or another doubt; inactive means no such curve, though single readings can be large or run the other way.

SMILES | LmPK inh | Pf growth 48h | Pf growth 96h | Cycloheximide cs | Shiga inhibitor
CCN(CC)C(=O)c1c2c(nc3ccccc13)-c1ccccc1CC2 | 3.3% | 7.38µM* | ? | 10.6 | -5.7
COC(=O)N1C(=O)[C@@](Cc2ccccc2)(c2ccccc2)N1C(=O)OC | -4.1% | -7.4% | ? | 11.9* | 9.5
CCOc1ccc(C(=O)NCC(=O)N2CCc3ccccc3C2)cc1OCC | -3.5% | -15.6% | 15.5% | 11.1 | -2.0
COc1c(N2CCN(C(=S)NC3CC4CCC3C4)C(C)C2)c(F)cc2c(=O)c(C(=O)O)cn(C3CC3)c12 (centres undefined) | 7.0% | ? | ? | -1.8 | 7.2
NC(=O)c1ccc(/C=N/O)[n+](Cc2ccccc2)c1 | -1.3% | 0.0% | 57.8% | 7.9 | 4.1
COc1ccc2c(c1)CC/C(=C\C=C\c1ccccc1)C2=O | 3.4% | ? | ? | 25.2* | 43.9*
CCN(CC)S(=O)(=O)c1ccc(OC)c(NC(=O)OCc2ccccc2)c1 | -0.8% | 0.0% | -24.7% | -3.6 | -6.2
CCN(CC)CCNC(=O)c1ccc(NC(=O)/C=C/c2ccc3ccccc3n2)cc1 | 0.0% | 9.5% | -29.1% | -2.2 | -17.7
N#C/C(=C\c1ccc(-c2ccc(C(=O)O)cc2)o1)c1nc2ccccc2[nH]1 | 5.9% | ? | 20.9% | 7.8 | -7.2
COc1cc2c(cc1OC)C1=NC(=O)CN1C(SCc1ccccc1)=N2 | -6.2% | 10.4µM* | · | -2.8 | 0.8
O=C(Nc1cc(S(=O)(=O)N2CCOCC2)ccc1N1CCCC1)c1ccc(Cl)cc1 | · | 14.7µM* | ? | · | ·
Cc1cc(C)n(-c2nncc(-c3ccccc3)n2)n1 | -5.4% | ? | 0.0% | 26.0* | 70.7
CN1CCN(C(=O)c2ccc(OCCOc3ccccc3)cc2)CC1 | 1.2% | 35.8% | -15.6% | -1.4 | -6.7
C=CCNc1nc(NCc2ccccc2)c(C#N)c2c1CN(C)CC2 | 0.5% | ? | 26.6% | 0.8 | -15.2
N/C(=N\N=C\c1ccc(Cl)cc1)N/N=C/c1ccc(Cl)cc1 | · | 0.757µM* | 0.849µM* | · | ·
CC(=O)Nc1ccc(NC(=O)C(=O)NCC(c2ccco2)N2CCc3ccccc32)cc1 (centres undefined) | · | 13.1µM* | 10.4µM* | · | ·
O=C1c2ccccc2C(=O)N1CCCCSc1nnc2ccccn12 | -0.2% | 13.1µM* | ? | 1.3 | 20.4
Brc1ccc(-c2csc(N/N=C/c3ccco3)n2)cc1 | 1.3% | ? | ? | 40.3* | 71.0*
CC(C)CN1CCC(=O)N(CCSc2ccc(Br)cc2)CC1 | 4.3% | 93.4% | ? | 25.0 | 52.9*!
N/C(=N\N=C/c1ccc(Br)cc1)N/N=C\c1ccc(Br)cc1 | 0.9% | ? | 32.3% | 7.9 | -26.5
CCOC(=O)c1nc(S(C)(=O)=O)ncc1Cl | 3.8% | -7.3% | ? | 25.6* | 25.0
CN(C[C@H](Cc1ccccc1)N(C[C@H](Cc1ccccc1)N(CCc1cc(C(F)(F)F)cc(C(F)(F)F)c1)N=O)N=O)N=O | 1.6% | ? | 4.15µM* | -1.2 | -31.6
CC[C@H](C)[C@H](NC(=O)[C@H](C)NC(=O)[C@H](CC(=O)O)NC(=O)[C@H](CO)NC(=O)[C@@H](N)Cc1cnc[nH]1)C(=O)N[C@@H](Cc1ccccc1)C(=O)N[C@H](C(=O)N[C@@H](CCC(N)=O)C(=O)N[C@@H](CCC(N)=O)C(=O)N[C@@H](Cc1ccc(O)cc1)C(=O)N[C@@H](CO)C(=O)N[C@@H](CCCCN)C(=O)N[C@@H](CC(C)C)C(=O)N[C@@H](CC(C)C)C(=O)N[C@@H](C)C(=O)N[C@@H](CCCCN)C(=O)N[C@@H](CC(C)C)C(=O)N[C@@H](C)C(=O)N[C@@H](CC(C)C)C(=O)N[C@@H](CCC(N)=O)C(=O)N[C@@H](CCCCN)C(=O)N[C@@H](Cc1ccc(O)cc1)C(=O)N[C@@H](CC(C)C)C(=O)N[C@@H](C)C(=O)N[C@@H](CO)C(=O)N[C@H](C(=O)N[C@@H](CC(C)C)C(=O)NCC(=O)N[C@@H](CO)C(=O)N[C@@H](CCCNC(=N)N)C(=O)N[C@H](C(=O)N[C@@H](CO)C(=O)N1CCC[C@H]1C(=O)N1CCC[C@H]1C(=O)N1CCC[C@H]1C(N)=O)[C@@H](C)O)[C@@H](C)CC)[C@@H](C)O | · | · | · | -4.4 | -11.5
O=[N+]([O-])c1ccccc1-c1nc(-c2ccc(Br)o2)no1 | 1.7% | 122.0% | ? | 30.3* | 88.4*
CN(C)CCC=C1c2ccccc2CCc2ccccc21 | 1.8% | 14.7µM* | ? | -3.8 | -2.9
SMILES | LmPK inh | Pf growth 48h | Pf growth 96h | Cycloheximide cs | Shiga inhibitor
CC1(C)CC(=O)C(N=Nc2cccc(F)c2C#N)=C(O)C1 | 1.6% | 16.0% | 8.6% | -1.4 | -3.3
CCCCCC(=O)O[C@]1(C(C)=O)CC[C@H]2[C@@H]3CCC4=CC(=O)CC[C@]4(C)[C@H]3CC[C@@]21C | -4.8% | 1.04µM* | 0.828µM* | -2.5 | 14.3
CN1C(=O)N(C)C(=O)C2(Cc3cc(NC(=O)c4ccccc4Cl)ccc3N3CCCC32)C1=O (centres undefined) | -9.4% | ? | 5.22µM* | -3.5 | -1.4
COc1ccccc1C(=O)COC(=O)c1ccc(N(C)C)cc1 | -13.6% | 179.9% | 337.7% | 34.8* | 93.6*
Cc1occc1C(=O)NCCc1cccc(Cl)c1 | 7.7% | · | 93.9% | 69.4* | 130.2*
CCC(=O)Nc1ccc(Br)c(Cl)c1 | -2.5% | 13.1% | ? | 1.0 | 13.0
COc1cccc(OC)c1OCC(O)CN1CCN(c2ccccc2F)CC1 (centres undefined) | 2.7% | -11.6% | 4.65µM* | -3.2 | -4.2
O=C1c2ccccc2C(=O)N1c1ccc(Br)c2cccnc12 | 0.0% | 34.5% | 25.3% | 3.4 | -2.1
O=C(Nc1ncc2c(n1)-c1ccccc1CC2)c1ccccc1 | -1.0% | 31.3% | 49.0% | 20.0* | 62.9*
Cc1ccc(S(=O)(=O)Cn2nnnc2CN(Cc2ccco2)CC2CCCO2)cc1 (centres undefined) | 3.9% | ? | 4.15µM* | -2.2 | 0.8
O=C(CSc1nc2ccccc2c(=O)n1CCCN1CCOCC1)N1CCN(c2ccccc2)CC1 | 8.2% | -5.4% | 2.0% | -1.3 | -24.8
O=C(NCCCn1ccnc1)c1cc(-c2cccs2)on1 | 0.1% | 155.4% | 5.0% | 45.7* | 153.6*
COc1ccc(OC)c2c1C(=O)c1ccccc1C2=O | -14.8% | -0.5% | 103.5% | -2.1 | -10.0
COc1ccc(OC)c(Nc2cc(-c3ccccc3)nc(N)n2)c1 | -7.9% | ? | 30.8% | 0.7 | -8.8
COc1cc(C(=O)OC2C[C@H]3CC[C@@H](C2)N3)ccc1O (some centres undefined) | 4.7% | 11.7µM* | ? | -1.0 | -5.1
CCOC(=O)N1CCC(N(CCN(C)C)C(=S)Nc2ccc(Oc3ccccc3)cc2)CC1 | 0.4% | -9.7% | -84.4% | 7.7 | -10.7
Cc1ccc(OCCn2cc(C=O)c3ccccc32)cc1 | 6.9% | 50.2% | -17.2% | 2.1 | 12.4
Cc1cc(NC(=O)CCC2CCCCC2)no1 | 0.6% | -27.4% | -85.3% | 25.3* | 61.1*
O=C(N/N=C/c1cccs1)c1cccnc1 | -6.9% | 3.1% | -28.7% | 3.3 | 26.9
CCOc1cc(CNC(C)(C)CO)cc(Br)c1OCc1ccc(Cl)cc1Cl | -3.0% | ? | 9.28µM* | -2.7 | -17.3
COc1ccc(C(=O)N(C)c2c(C)n(C)n(-c3ccccc3)c2=O)cc1OC | -4.4% | 51.0% | -6.4% | 7.7 | -6.9
CC(C)COc1ccc(/C(=N/O)c2ccccc2)cc1 | -3.4% | · | -4.0% | 29.7* | 38.3
CCOc1ccc(NC(=O)c2cccc(OC(=S)N3CCC(C)CC3)c2)cc1 | 0.1% | ? | 11.7µM* | 17.1* | 34.8
O=C(Nc1cc(S(=O)(=O)N2CCCCC2)ccc1N1CCOCC1)c1ccc(C(F)(F)F)cc1 | · | 9.28µM* | 13.1µM* | · | ·
Cc1ccc(C(=O)N/C(=C\c2ccc(-c3ccccc3[N+](=O)[O-])o2)C(=O)NCCCN2CCOCC2)cc1 | -0.3% | 1.85µM* | 2.94µM* | 10.7 | 26.5
COC(=O)c1ccccc1NC(=S)N(Cc1ccc2c(c1)OCO2)Cc1cc2cc(C)ccc2[nH]c1=O | 2.5% | ? | 5.3% | -0.9 | -4.4
CC(=O)Nc1ccccc1C(F)(F)F | -1.1% | ? | 5.6% | -1.7 | -6.9
Cc1ccc(S(=O)(=O)N=S(CCO)CCO)cc1 | 0.2% | 18.9% | -6.1% | -6.3 | -7.5

Compound activity deposited in PubChem by National Center for Advancing Translational Sciences (NCATS).
